From paper PMC5540273 (PLoS ONE, 2017)

How the values were obtained:
Settings in all cases: concentration: 1 μM, replicates: in singlicate; n = 1
[1] = tested on: PIK3CD
[2] = tested on: PIK3CG
[3] = tested on: T1, PIK4CB
T1 construct: gene PI4KB

[4] = tested on: PIKFYVE
[5] = tested on: PIM1
[6] = tested on: PIM2
[7] = tested on: PIM3
[8] = tested on: PIP5K1A
[9] = tested on: PIP5K1C
[10] = tested on: PIP5K2B
[11] = tested on: T2, PIP5K2C
T2 construct: gene PIP4K2C

[12] = tested on: T3, PKAC-alpha
T3 construct: gene PRKACA

[13] = tested on: T4, PKAC-beta
T4 construct: gene PRKACB

[14] = tested on: PKMYT1
[15] = tested on: PKN1
[16] = tested on: PKN2
[17] = tested on: PLK1
[18] = tested on: PLK2
[19] = tested on: PLK3
[20] = tested on: PLK4
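Note: KINOMEscan kinase panel screen.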

| Compound | %Inh [1] | %Inh [2] | %Inh [3] | %Inh [4] | %Inh [5] | %Inh [6] | %Inh [7] | %Inh [8] | %Inh [9] | %Inh [10] | %Inh [11] | %Inh [12] | %Inh [13] | %Inh [14] | %Inh [15] | %Inh [16] | %Inh [17] | %Inh [18] | %Inh [19] | %Inh [20] |
| --- | --- | --- | --- | --- | --- | --- | --- | --- | --- | --- | --- | --- | --- | --- | --- | --- | --- | --- | --- | --- |
| Cl.Cl.c1ccc(-c2cc3ccncc3cc2OC2CCNCC2)cc1 [GSK1122999] | 30% | 3% | 0% | 0% | 25% | 0% | 39% | 0% | 25% | 10% | 6% | 0% | 9% | 14% | 0% | 19% | 5% | 0% | 0% | 9% |
| O=C(Nc1ccccc1)Nc1ccc(Oc2ccc3nccn3n2)cc1 | 0% | 0% | 0% | 5% | 0% | 6% | 0% | 4% | 25% | 7% | 25% | 0% | 55% | 8% | 6% | 4% | 3% | 0% | 15% | 0% |
| Fc1cccc(COc2ccc(Nc3ncnc4cc[nH]c34)cc2Cl)c1 | 17% | 9% | 12% | 0% | 26% | 13% | 34% | 0% | 0% | 16% | 5% | 25% | 1% | 10% | 0% | 0% | 23% | 23% | 23% | 27% |
| NC(=O)c1sc(-n2cnc3ccccc32)cc1OCc1ccccc1F [GSK1024306] | 39% | 0% | 0% | 20% | 21% | 0% | 0% | 0% | 53% | 0% | 8% | 21% | 2% | 0% | 60% | 0% | 99.8% | 99% | 98.8% | 0% |
| CNc1nccc(-c2c(-c3ccc(F)cc3)ncn2CCCN2CCOCC2)n1 [SB-222516] | 0% | 0% | 20% | 0% | 0% | 0% | 81% | 6% | 17% | 0% | 0% | 1% | 19% | 0% | 0% | 36% | 41% | 14% | 0% | 0% |
| COC(=O)c1c(-c2ccccc2)c2cc(Cl)ccc2c(=O)n1Cc1ccc(S(C)(=O)=O)cc1 | 34% | 25% | 46% | 0% | 1% | 16% | 2% | 16% | 0% | 49% | 0% | 5% | 0% | 1% | 0% | 0% | 0% | 6% | 9% | 26% |
| Cc1ccc(NC(=O)c2cccc(C#N)c2)cc1-c1ccc(C(=O)Nc2ccncc2)cc1 [GSK1398463] | 1% | 0% | 11% | 0% | 9% | 0% | 0% | 0% | 38% | 23% | 0% | 0% | 0% | 0% | 28% | 0% | 0% | 0% | 0% | 2% |
| CS(=O)(=O)CCNCc1ccc(-c2ccc3ncnc(Nc4ccc(OCc5ccccc5)c(Cl)c4)c3c2)o1.Cl [GW574783] | 0% | 0% | 8% | 23% | 0% | 5% | 0% | 32% | 62% | 0% | 29% | 4% | 16% | 0% | 12% | 8% | 6% | 0% | 0% | 0% |
| CN1c2ccc(-c3ccc(C(=O)NCCO)cc3)cc2-c2[nH]ncc2S1(=O)=O | 10% | 0% | 0% | 0% | 10% | 5% | 24% | 0% | 41% | 0% | 76% | 33% | 55% | 16% | 0% | 30% | 21% | 17% | 0% | 25% |
| COc1cc2ncnc(Nc3ccc(OCc4ccccc4Br)c(Cl)c3)c2cc1OC.Cl [GI261590] | 0% | 0% | 0% | 28% | 0% | 0% | 15% | 34% | 56% | 11% | 41% | 0% | 0% | 3% | 100% | 0% | 3% | 0% | 0% | 0% |
| CSc1nn2c(=O)cc(N3CCOCC3)nc2n1Cc1cccc(Cl)c1Cl [GSK2347225] | 85% | 56% | 0% | 37% | 8% | 0% | 0% | 0% | 27% | 4% | 7% | 24% | 12% | 0% | 5% | 0% | 55% | 0% | 5% | 13% |
| OCCOCCn1ccc2ncnc(Nc3ccc(Oc4cccc(Cl)c4)c(Cl)c3)c21 | 0% | 0% | 0% | 25% | 2% | 0% | 5% | 0% | 34% | 0% | 30% | 0% | 0% | 0% | 13% | 0% | 0% | 0% | 0% | 0% |
| COc1ccc(Nc2nccc(N3CCC(NC(=O)c4cccc(NC(C)=O)c4)C3)n2)cc1 (stereo not drawn) [GSK1379732] | 0% | 0% | 0% | 0% | 0% | 0% | 0% | 49% | 70% | 12% | 57% | 0% | 12% | 3% | 0% | 0% | 15% | 6% | 0% | 0% |
| CCc1nc(-c2cccc(C)c2)c(-c2ccnc(NC(=O)c3ccccc3)c2)s1 | 44% | 0% | 62% | 1% | 0% | 0% | 0% | 15% | 0% | 64% | 99.1% | 0% | 0% | 0% | 13% | 0% | 0% | 5% | 9% | 17% |
| CC(C)N1CCC(n2cnc(-c3ccc(F)cc3)c2-c2ccnc(N)n2)CC1 [SB-223132] | 0% | 7% | 0% | 10% | 29% | 22% | 10% | 54% | 49% | 0% | 62% | 0% | 22% | 0% | 0% | 0% | 0% | 0% | 0% | 0% |
